# S1P4 antag – antagonists of human S1P4 receptor; O95977; S1P4-expressing cells, antagonist mode, reporter read-out; inhibition, % at 4.98 µM; 0.26% of 220,000 active; AID 1510; in the data active means inhibition above about 29%;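 further: 0% = wells stimulated with agonist and 100% = vehicle wells without agonist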
# Target sequence (O95977 whole entry, looked up): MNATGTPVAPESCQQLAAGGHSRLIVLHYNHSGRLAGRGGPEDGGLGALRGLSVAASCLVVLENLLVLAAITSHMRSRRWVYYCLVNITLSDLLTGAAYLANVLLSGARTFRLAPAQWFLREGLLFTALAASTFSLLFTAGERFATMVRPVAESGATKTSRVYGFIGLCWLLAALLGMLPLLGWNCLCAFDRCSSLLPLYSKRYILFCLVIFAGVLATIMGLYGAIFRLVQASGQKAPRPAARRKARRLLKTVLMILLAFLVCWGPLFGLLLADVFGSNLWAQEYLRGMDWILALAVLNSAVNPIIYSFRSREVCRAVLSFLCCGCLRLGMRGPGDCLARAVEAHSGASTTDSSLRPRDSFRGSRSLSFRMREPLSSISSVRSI
# TNF necrop inh – blocks TNF-alpha induced death of Jurkat FADD-/- cells; Jurkat FADD-/- TNF necroptosis rescue, ATP luminescence, 24 h; 0 = TNF only, 100 = no-TNF cells; activation (protection from cell death), % at 10 µM; 0.068% of 220,000 active;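 active means activation, meaning protection from cell death, of at least 50% relative to plate controls; inactive means activation below 50%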;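 further: necroptosis triggered by 40 ng/mL TNF-alpha added together with compound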
# zVAD death inh – L929 zVAD cell death inhibition | L929 zVAD necroptosis rescue, ATP luminescence, 24 h; with zVAD 60 µM | viability rescue, % at 10 µM | 0.38% of 220,000 active | AID 1377;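 active means activation, scaled between plate controls, above about 75%, limit read from the data; inactive means activation under that limit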;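 further: 0% = zVAD with DMSO and 100% = DMSO alone without zVAD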
# Hsp70 activator – transcriptional activators of Hsp70; HeLa Hsp70 promoter luciferase reporter, luminescence; scaled: vehicle 0, proteasome-inhibitor control 100%; activation, % at 10 µM; AID 1203; 0.04% of 200,000 active;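 active means activation above the mean across all tested compounds plus 3 SD, cutoff set per campaign, cut at about 5.5% in these data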;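 further: 100% = MG132 at 30 µM as the positive control and 0% = DMSO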
# HSV augment – increases HSV replication in cells | HSV replication augmentation in cells, fold increase | 0.005% of 220,000 active | maximum fold increase; in the data active means maximum fold increase above about 1.5; inconclusive means no clear call, values can overlap the other calls; tested in PC3 cells
# S1P4 agonist – activates the human S1P4 receptor | O95977 | S1P4-expressing cell line, agonist reporter assay | activation, % at 4.98 µM | 0.35% of 220,000 active | AID 1509; in the data active means activation above about 11%;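 further: 0% = DMSO vehicle and 100% = reference agonist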
# zVAD death conf – confirmed blocker of zVAD induced death in L929 cells; shares compounds with zVAD death inh; L929 zVAD-induced necroptosis rescue, ATP luminescence, 24 h; activation (protection from necroptosis), % at 10 µM; 16% of 760 active; AID 463117;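 active means mean protection from necroptosis of at least 50% over duplicate tests; inactive means mean protection below 50%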;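 further: 0% = cells with zVAD alone and 100% = vehicle cells without zVAD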
# Active calls of the source: *; i = inactive; ? = inconclusive; · = no result shown. Rows were chosen to be rich in hits. Some 1% of all compounds tested hit in one or more screens of this group.
SMILES,S1P4 antag,TNF necrop inh,zVAD death inh,Hsp70 activator,HSV augment,S1P4 agonist,zVAD death conf
Cn1c(=O)c2[nH]c(N3CCN(c4ccccn4)CC3)nc2n(C)c1=O,-10,3,75*,0,i,1,2
Cc1noc(C)c1/C=N/Nc1ccccn1,-18,45,82*,0,i,0,73*
CCC(=O)Nc1nc2c(OC)ccc(OC)c2s1,-14,1,2,0,i,-2,·
CN1CCN(C(=O)c2ccc(-n3cccc3)cc2)CC1,15,-2,0,0,i,1,·
Cc1ccc(-c2cc3cccc[n+]3cc2-c2ccc(C)cc2)cc1,-12,0,1,0,i,0,·
O=C(OCn1ncc(Cl)c(Cl)c1=O)c1ccc(C(F)(F)F)cc1,5,-14,47,0,i,-4,·
CN(C)S(=O)(=O)c1ccc(Cl)c(NC(=O)CSc2nnnn2-c2ccc(O)cc2)c1,-13,9,86*,0,i,0,88*
Cc1cc(C(=O)COC(=O)c2ccc(O)cc2)c(C)n1Cc1ccco1,-32,-2,75*,0,i,1,2
O=C(CSc1nnc(-c2ccccc2Br)o1)N1CCN(C(=O)c2ccco2)CC1,2,-1,86*,0,i,0,38
Cc1ccc2c(c1)/C(=N/OS(=O)(=O)c1ccccc1)CCS2,-14,-4,1,0,i,0,·
Cc1csc(NC(=O)CSc2nsc(SCC(=O)Nc3nc(C)cs3)c2C#N)n1,0,-7,76*,0,i,2,53*
Cn1ncc2c(Nc3ccc4ccccc4c3)ncnc21,1,-3,92*,0,i,0,3
CC(=O)n1nc(-c2ccccc2)nc1NCc1cccs1,-7,2,86*,0,i,-1,5
CC1COC(=O)C(NNc2ccc(Cl)c(Cl)c2)=N1 (stereo not drawn),0,1,0,0,i,3,·
O=C(Nc1ccc(Cl)c(Cl)c1)c1cccc(S(=O)(=O)NCc2cccnc2)c1,-10,-5,77*,0,i,0,2
CC(C)(C)C1CCc2nc(NC(=O)Cc3cn4ccsc4n3)sc2C1 (stereo not drawn),-2,4,76*,0,i,0,23
C(=N\Nc1nc2ccccc2[nH]1)/c1ccc2c(c1)OCO2,11,19,79*,0,i,-2,9
COc1ccc(Nc2nnc(-c3ccc(O)cc3)c3ccccc23)cc1C(N)=O,3,-2,82*,0,i,5,7
CCCCc1nnc(NC(=O)C(C)Sc2nc(O)c(Cc3ccccc3)c(=O)[nH]2)s1 (stereo not drawn),13,-1,0,0,i,-2,·
COC(=O)c1cccc(NC(=O)c2cccnc2C(=O)O)c1C,6,1,2,0,i,1,·
Cc1ccc(-n2c(-c3ccccc3)c[n+]3c2CCc2ccccc2-3)c(C)c1,23,-5,-2,0,i,1,·
O=C(O)CSc1c(-c2cccs2)[nH]c2ccccc12,-15,1,-1,0,i,0,·
COc1ccc(/C=C/C(=O)Nc2c(C(=O)O)[nH]c3ccccc23)cc1OC,-1,2,0,·,i,1,·
COc1ccc2[nH]cc(CCNS(=O)(=O)c3ccc(F)cc3)c2c1,-22,1,1,0,i,2,·
CCOC(=O)c1[nH]c2ccc(OCC)cc2c1CCCN1C(=O)c2ccccc2C1=O,-8,3,·,0,i,3,·
SMILES,S1P4 antag,TNF necrop inh,zVAD death inh,Hsp70 activator,HSV augment,S1P4 agonist,zVAD death conf
O=C(N[C@@H](Cc1ccccc1)C(=O)OCc1ccccc1)c1nc[nH]c1C(=O)N1CCN(c2ccccc2)CC1,·,-3,1,·,i,·,·
Cc1ccc(NC(=O)Nc2ccc3c(c2)OCO3)nc1,-17,7,77*,0,i,1,1
COc1ccc(/C=N/Nc2cc(OC)ncn2)cc1,-4,6,78*,0,i,0,28
COc1cc(/C=N/Nc2nc3ccccc3s2)ccc1OC(=O)c1ccccc1F,-9,31,75*,0,i,1,75*
COc1ccccc1N1C(=O)c2ccc(C(=O)Nc3nccs3)cc2C1=O,-13,0,14,0,i,1,·
O=C(N/N=C/c1ccc(OCC(=O)N2CCCCC2)cc1)c1ccccc1,8,-2,0,0,i,-1,·
CN(C)S(=O)(=O)Oc1ccc(C(=O)Nc2cccc(C(F)(F)F)c2)cc1,-8,-4,79*,0,i,0,3
CC(=O)c1sc(Nc2ccccn2)nc1C,-8,-4,96*,0,i,-3,1
O=C(Nc1ccc(Cl)c(C(F)(F)F)c1)NC1CC2CCCC(C1)N2Cc1ccccc1 (stereo not drawn),-9,0,76*,0,i,1,33
CCOc1cc(S(=O)(=O)NCc2ccccc2)ccc1Br,5,1,1,0,i,0,·
CN(c1cccc(NC(=O)CSc2ccc(Cl)cc2)c1)S(C)(=O)=O,-9,-7,75*,0,i,1,3
O=C(CCc1nnc(CCC2CCCCC2)o1)NCCc1ccccn1,12,0,0,0,i,1,·
Cc1ccc2nc(/N=C(\N)NC(=O)NC3CCCCC3)nc(C)c2c1,15,-3,1,·,i,-1,·
c1cnc2ccc(C(c3nnnn3C3CCCCC3)N3CCN(C4CCCCC4)CC3)cc2c1 (stereo not drawn),-13,3,77*,0,i,0,70*
CN1CCc2c(sc3c2C(=O)NC(c2ccco2)N3)C1 (stereo not drawn),-19,-1,0,0,i,4,·
Cn1c(N)c(C(=O)COC(=O)c2ncc(Cl)c(Cl)c2Cl)c(=O)n(C)c1=O,-10,-2,67,0,i,1,·
N[C@@H](Cc1ccc(O)cc1)c1nnc([C@H](CO)NC(=O)C2CCNCC2)o1,-18,1,0,0,i,2,·
C=CCn1c(C)cc(C2=NNC(=NCc3ccccc3)SC2)c1C,-18,1,6,0,i,0,·
COC(=O)CCC(=O)Nc1cccc(C(=O)Nc2cccc(Cl)c2)c1,5,-2,1,0,i,3,·
CCCNS(=O)(=O)c1ccc(OC)c(Cl)c1Cl,1,0,0,0,i,-1,·
Cc1onc(-c2ccccc2)c1CNC(=O)Nc1cccc(Cl)c1,10,4,1,·,i,-2,·
COC(=O)c1ccc(/C=N/Nc2nc3ccccc3[nH]2)cc1,-2,16,82*,0,i,0,8
COc1ccc(-c2cnc(N)nc2-c2ccc(OC)cc2O)cc1,-7,1,92*,0,i,1,8
COC(CNC(=O)c1ccc2c(c1)ncn2-c1cccc(F)c1)OC,6,1,76*,0,i,-1,38
CCOC(=O)c1nn(-c2ccccc2)c2nnc(Cc3ccc(C)cc3)c(=O)n12,-13,1,0,0,i,1,·

# Source: PubChem BioAssay
